# Test results from the supplement of paper PMC11417369.
# ± gives the standard deviation of the averaged measurements. In all, about 25,000 sequences were measured (“ln(normalized median fluorescence intensity)”: median about 7.9, highest 2% from about 11 on). Only a selection was taken, and the highest values are over-represented in it overall.
# Tested on: PfAP2-I AP2 domain 3 (GST-tagged)
# Assay: gcPBM binding intensity (ln(normalized median fluorescence intensity)); higher = stronger DNA binding
# Method in brief: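 Each value is the highest Masliner-normalised natural-log median intensity across replicate spots of either orientation of a probe. The probes were primer-extended double-stranded 36-bp intergenic genomic sequences on an Agilent 4 × 180k array, alongside negative controls, exposed for 1 h to GST-tagged P. falciparum DNA-binding domains expressed in E. coli. Bound protein was picked up with Alexa488 anti-GST antibody and scanned at 488 nm.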
row,Sequence,gcPBM binding intensity (ln)
1,TACAAACACCCATATACACACAAAAAAAAAATAAAA [CACACA_site5421],7.78 ± 0.31
2,TTCTATTTTTTAAAAGTGCATATTATAAATATATAT,9.63 ± 0.11
3,CAATATATTATATGGGTGCAAACCACATATAAATAA,10.1 ± 0.33
4,TTTTTTGTTATGCGGGTGCATATAATAATGTGATGA,10.9 ± 0.89
5,TTTTTTTTTTTTTTGGTGCGTTTATATATAAATATA,10.4 ± 0.86
6,AAAATTTATAGTATGGTGCATAAAAATATATATATA,11.4 ± 0.23
7,TAATAAAAAAAGTGCACACACATAATATTTATATAT [CACACA_site7548],9.7 ± 0.18
8,ATATAAATACGGTGTGCACACACATAATATATATAT [CACACA_site2271],9.52 ± 0.26
9,TTTTGTTACTTTTATGTGCACTTATAAAACGAACTA [GTGCAC_site9551],11.3 ± 0.085
10,TTAAAAAAATATAATACACACCAAAAATATGCACAT [CACACA_site5209],9.6 ± 0.43
11,TTAAAAAAATATTGAAGTACACACATTATAAACTTT [XGTACX_site3548],7.89 ± 0.38
12,AGAATATAATTTTTATGTACATATATTAAATATATT [XGTACX_site8521],7.6 ± 0.37
13,TATATCTATTTCAAATGTACTTATATGATTCTTATA [XGTACX_site6277],7.67 ± 0.2
14,AAATAAATACATAATACATGCATATTTAATATATAG [TGCATGCA_site135],7.93 ± 0.25
15,TTTATTCAAGGAATAGTGCATAATAATAAGTATTAT,11.2 ± 0.62
16,ATATAATATCTGTATACACACATATTATATAATATT [CACACA_site5940],7.86 ± 0.51
17,TTCGCCCTAAATAGAGTGCATTATATATATTAATAT,11.4 ± 0.58
18,TTGCATATTTCTAATTGTACATTATTTTATTTTATA [XGTACX_site8451],7.75 ± 0.54
19,TATTTTAAAGAGAAAACATGCATTATATAGAACATT [TGCATGCA_site328],7.93 ± 1

row,Sequence,gcPBM binding intensity (ln)
1,GTATTATTTTATGATGCATGTGTATTTCATATATGC [TGCATGCA_site660],7.74 ± 0.49
2,ACTTTAAAAAGATTCACACAAAATATATAAAAATAT [CACACA_site5334],7.75 ± 0.39
3,GTGTGCAAAAATTGTTGTACATTATATATAAAAAAA [XGTACX_site3246],9.41 ± 0.34
4,TATAAATACATACGTACACACAAATATTAAAATATA [CACACA_site5129],7.905 ± 0.007
5,ATTAAAATTTAAAATACACACACATATATATAATAT [CACACA_site8612],7.91 ± 0.42
6,TATTTTTGGTTATGTGTGCACTATGAACAACAAAAT,11.4 ± 0.26
7,ATATTATTATATATAGTGCATATTATTATTTTTATT,10.2 ± 0.42
8,ATATGCACTCATTGTGCACACGCATATTACGAAAAG [CACACA_site2637],11 ± 0.35
9,CTATTATAATATTTTACACACCATGTAAAATATATA [CACACA_site3206],7.75 ± 0.39
10,AAAAAAAAAATATATTGTACAATATTGTAGCTATAT [XGTACX_site7180],7.67 ± 0.49
11,CATATAAAAAATATGGTGCAGTTTTTTTTTTTTTTT,10.2 ± 0.23
12,AATAAAGAAGAAGAAAGTACACATTTCACAAAGGGG [XGTACX_site1308],8.23 ± 0.21
13,TGTAATTGTTTAAAGGGTACATATATCAGATGTCTT [XGTACX_site5877],7.62 ± 0.54
14,ATAAACATCTAGTGCTGTACACAATTTGATTTTTTT [XGTACX_site3110],8.9 ± 0.31
15,TACTGCCTTCCATACCCACACACTTCCCATATATTT [CACACA_site2705],8.44 ± 0.69
16,AATCACAACGAACACACACACAAAAAAAAAAAAAAA [CACACA_site6790],7.96 ± 0.54
17,ATCAAATTTGGACATGCATGTGTGTGTAAAACCATG [TGCATGCA_site309],8.52 ± 0.41
18,CCATCTTTTTTACGATGTACAAGTATAAGGTATACG [XGTACX_site2697],7.76 ± 0.46
19,TAAGTAATAGTTTGTGCACACTCAAGTATATCATAT [CACACA_site4035],10.8 ± 0.28

row,Sequence,gcPBM binding intensity (ln)
1,TTGTTTGATATCTTTGTCACGAAAAAAATATATATA [GTGCAC_negctrl_site54],7.83 ± 0.64
2,TTTAATTATTAAATGGTGCACTTGAAATATAAAAAT,11 ± 0.45
3,TGTTTTATTTAGAAGGTGCACATTAATATTAAATAA,11.3 ± 0.45
4,TTTTTGTTATTTTTAGTGCACATTTAAGGGTGTATT,11.4 ± 0.53
5,ATTAAAAAAAAAAGTATACACACTTCTTAATGTCAA [CACACA_site1244],7.39 ± 0.47
6,TAAATTAAAAAAAAAAACAAAAAAAAAGCAACAAAA [CACACA_negctrl_site1318],7.67 ± 0.57
7,CCTTTTGGATGAAAGTGTACAGGTGAGAAAAATTCC [XGTACX_site3358],8.07 ± 0.54
8,CATAAATCAGCCATAACACACATACCTATATACATA [CACACA_site6324],7.75 ± 0.57
9,AATGCTATCATTAATGCACACATTTAAACTTAATAT [CACACA_site5878],11 ± 0.61
10,ATATACATTCTATATACATGCATACTTCATTTTGTG [TGCATGCA_site966],8.03 ± 0.85
11,ATATATAAATAAATAGTGCATTTTAATATTTAACGT,10 ± 0.18
12,TTATAAAAAATTTTAGTGCATATATGATTTATATAT [GTGCAC_site9831],10.1 ± 0.33
13,ATATATATATATAGTGCACACTTAAGAATATAAAGA [CACACA_site4771],11.5 ± 0.27
14,TACAGATACAGATACACACACACACCGAAATAAATA [CACACA_site4865],7.84 ± 0.37
15,AAGAAAAGCATAGATGCACACATATATATATATATA [CACACA_site8675],9.485 ± 0.078
16,ATAAAAAGAAATCCAATACACACCTTCAAAATGGGT [CACACA_site1622],7.71 ± 0.72
17,TTTATACATACATTCGTGCACATACGTATAACATAT,11.2 ± 0.19
18,GGAAAAAATATATGCACACCCCCCAAAAAAAAAAAA [CACACA_site2222],10.6 ± 0.2
19,TATAATATTAATGACTGTACTCATACGTATATTTAT [XGTACX_site5493],7.79 ± 0.3
